# Reference: article PMC4336329 (PLoS ONE, 2015)
# The campaign covered roughly 310,000 compounds. About 14,000 (4.5%) showed an effect of 50% or more. The effect is printed as a negative number. Only a selection was taken, and strong results are over-represented in it overall.
# Target: human ether-à-go-go-related gene (hERG) potassium channel (human, UniProt Q12809)
# Test: primary screen, population patch clamp on CHO cells stably expressing hERG; higher = less effect of the substance
# 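Further: peak tail current of the secondary pulse compared with the same well before compound.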
# human ether-à-go-go-related gene (hERG) potassium channel, sequence (Q12809 whole entry, looked up): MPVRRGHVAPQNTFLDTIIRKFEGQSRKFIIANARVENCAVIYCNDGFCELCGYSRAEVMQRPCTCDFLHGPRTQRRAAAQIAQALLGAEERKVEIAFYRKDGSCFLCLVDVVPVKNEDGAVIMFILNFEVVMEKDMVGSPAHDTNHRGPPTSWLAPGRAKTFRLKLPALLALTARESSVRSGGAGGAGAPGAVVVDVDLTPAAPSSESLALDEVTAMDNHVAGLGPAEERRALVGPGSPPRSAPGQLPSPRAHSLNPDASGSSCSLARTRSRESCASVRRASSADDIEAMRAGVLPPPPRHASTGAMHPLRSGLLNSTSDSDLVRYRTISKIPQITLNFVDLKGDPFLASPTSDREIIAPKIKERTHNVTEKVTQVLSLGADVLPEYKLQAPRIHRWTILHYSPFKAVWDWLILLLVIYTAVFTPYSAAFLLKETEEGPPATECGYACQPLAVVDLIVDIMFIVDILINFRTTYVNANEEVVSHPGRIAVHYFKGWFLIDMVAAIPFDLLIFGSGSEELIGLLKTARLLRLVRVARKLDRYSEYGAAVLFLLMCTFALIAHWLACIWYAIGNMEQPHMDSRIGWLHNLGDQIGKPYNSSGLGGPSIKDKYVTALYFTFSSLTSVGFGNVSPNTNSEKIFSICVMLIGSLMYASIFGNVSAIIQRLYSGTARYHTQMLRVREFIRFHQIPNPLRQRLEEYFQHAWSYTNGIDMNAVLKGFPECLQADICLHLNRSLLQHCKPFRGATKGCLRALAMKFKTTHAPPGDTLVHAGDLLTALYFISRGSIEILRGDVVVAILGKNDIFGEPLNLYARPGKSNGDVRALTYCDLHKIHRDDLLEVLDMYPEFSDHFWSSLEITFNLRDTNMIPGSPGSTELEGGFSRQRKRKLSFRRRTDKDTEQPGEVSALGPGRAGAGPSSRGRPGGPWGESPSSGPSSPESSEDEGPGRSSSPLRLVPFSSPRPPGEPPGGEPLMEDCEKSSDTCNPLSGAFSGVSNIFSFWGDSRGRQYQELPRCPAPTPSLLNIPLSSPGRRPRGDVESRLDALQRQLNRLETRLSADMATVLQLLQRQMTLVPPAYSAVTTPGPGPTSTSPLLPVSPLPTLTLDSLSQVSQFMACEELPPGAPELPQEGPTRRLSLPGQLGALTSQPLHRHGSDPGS
row,Compound,"hERG current change (%, negative = inhibition) at 10uM"
1,CN1C2CCC1CC(OC(=O)c1ccc(Cl)cc1)C2.Cl (stereo not drawn),-48.9%
2,CSc1ccc(CNC(=O)C2CCC(=O)N(CCc3cccc(F)c3)C2)cc1 (stereo not drawn),-77.1%
3,Cc1cccc(CCNC(=O)CCS(=O)(=O)c2ccc(Br)cc2)c1,8.8%
4,O=c1c2ccccc2nc2n1C(CSCc1ccccc1)CS2 (stereo not drawn),-37.1%
5,O=C(NCc1ccccc1CN1CCCC1)c1cccc(S(=O)(=O)N2CCCC2)c1,-55.1%
6,O=C(NC1CC1)C1=C[C@H](c2ccc(Br)cc2)C[C@H](OCc2ccc(CO)cc2)O1,-71.1%
7,Cc1ccccc1NCc1ccc([N+](=O)[O-])s1,-38.8%
8,CCOC(=O)c1sc(NC(=O)COC(=O)CNC(=O)c2ccco2)c(C(=O)OCC)c1C,4.08%
9,COc1ccc(NC(=O)/C(=C\c2ccccc2)NC(=O)c2ccco2)cc1,0.0276%
10,CC(C)CC1NC(=O)N(Cc2nc3ccccc3s2)C1=O (stereo not drawn),-32.5%
11,CCCc1cc(N2CCCC2)n2nc(C)c(-c3ccccc3)c2n1,8.36%
12,O=C(CCC(=O)c1ccc(F)cc1)Nc1cccc(C(F)(F)F)c1,7.22%
13,COc1ccc(CN(C)CC(=O)Nc2cccc3ccccc23)cc1F,-13.4%
14,O=C(c1ccco1)N1CCCC(c2nc3c(nnn3Cc3ccc(Cl)cc3Cl)c(=O)[nH]2)C1 (stereo not drawn),-36.1%
15,CCOC(=O)c1cnc(-n2nc(C)cc2C)nc1NCCO,10.5%
16,CCOC(=O)CC(NC(=O)Cc1ccccc1)c1ccccc1Cl (stereo not drawn),1.83%
17,COc1ccc2[nH]c(=O)c(CN(CCN(C)C)C(=O)NCc3ccccc3)cc2c1,9.31%
18,COc1ccc(-c2[nH]ncc2CN2CCCCCCC2)c(OC)c1,-54.7%
19,N#Cc1ccc(-c2ccc(OCC(=O)NCC(=O)Nc3ccc(F)c(F)c3F)cc2)cc1,-7.98%
20,COc1ccc(OCC(=O)N2CCN(c3nnc(-c4ccc(C)cc4)c4ccccc34)CC2)cc1,-44.9%
21,CCN(CC)Cc1c(C(=O)N/N=C/c2ccco2)nnn1-c1nonc1N,-14.3%

row,Compound,"hERG current change (%, negative = inhibition) at 10uM"
1,CCCn1c(SCC(=O)Nc2c(C)cccc2CC)nnc1C(C)C,3.71%
2,O=c1c2cc(N3CCOCC3)ccc2[nH]c(=S)n1CCCN1CCCC1,-4.98%
3,COc1ccc(OC)c(CN2CCCCCC2)c1.O=C(O)C(=O)O,15.7%
4,Cc1ccc(S(=O)(=O)N2CCOCC2)cc1NC(=O)CSc1ncccn1,-4.68%
5,CS(=O)(=O)N(CC(=O)NC1CCCCCC1)Cc1ccccc1,-1.26%
6,Cc1cccc(OCC(O)CN2CCN(C3CCCCC3)CC2)c1.Cl (stereo not drawn),-50.3%
7,CN(C)C(=O)NC(O)C(Cl)Cl (stereo not drawn),-2%
8,COc1ccc(C(=O)N2CCC(C(=O)NC3CC3)CC2)cc1,4.25%
9,CC12CCC(C(=O)NC3CCCCC3)([C@H](Br)C1=O)C2(C)C (stereo partly drawn),10.6%
10,CCN(CC)CCn1c2c(c(SCC(=O)Nc3cc(C)ccc3C)nc1=O)CCC2,-61%
11,COc1cccc(OC)c1OCCCN1CCC(Cc2ccccc2)CC1.O=C(O)C(=O)O,-80.6%
12,CCN1CCN(c2ccc(S(=O)(=O)N3CCCCC3)cc2NC(=O)c2cccc(C)c2[N+](=O)[O-])CC1,-28.8%
13,O=C(CCC(=O)N1CCN(c2ccccc2F)CC1)c1ccc(F)cc1,-35.4%
14,CC1(C)Cc2c(C#N)c(N3CCOCC3)nc(-c3ccccc3)c2CO1,-12.1%
15,COc1ccc(N)c2c1C(=O)c1ccccc1C2=O,-10.4%
16,CCOC(=O)c1ccccc1NC(=O)c1ccccc1NS(C)(=O)=O,-0.0503%
17,Cc1ccc(S(=O)(=O)N2CCOCC2)cc1NC(=O)CSc1ccc(Cl)cc1,-51.3%
18,Cc1ccc(CSc2nnc(-c3cccnc3)n2N)cc1,18%
19,CCc1ccc(NC(=O)c2sccc2-n2cccc2)cc1,-7.29%
20,O=C(COc1ccccc1Cl)NCCCNC(=O)c1ccco1,2.17%
21,Brc1ccc(C2=Nn3cnnc3SC2)cc1,13.6%

row,Compound,"hERG current change (%, negative = inhibition) at 10uM"
1,Cc1ccc(NC(=O)CSc2nnc(-c3cccnc3)n2-c2ccc(C)cc2)cc1,-21.4%
2,Cc1ccsc1C(=O)C1CCCN(Cc2cnc(N(C)C)s2)C1 (stereo not drawn),-9.23%
3,O=C(COc1ccccc1)NC1CCSc2ccccc21 (stereo not drawn),0.0355%
4,Cc1ccc(NS(=O)(=O)c2cc([N+](=O)[O-])ccc2NNC(=S)Nc2cc(C)ccc2C)c(C)c1,-0.00412%
5,Cc1cc(Nc2ccc(Br)cc2)nc(-c2ccccc2O)n1,19.9%
6,O=C(Cn1cnc(S(=O)(=O)N2CCCCC2)c1)NCc1ccco1,8.34%
7,NC(=O)C1(N2CCCCC2)CCN(Cc2ccc(F)cc2)CC1,-6.92%
8,CCCCN(C(=O)c1cccc(S(=O)(=O)N2CCCCC2)c1)C1CCS(=O)(=O)C1 (stereo not drawn),-52.1%
9,CCN(CC)CCNC1=NCCn2c1cc1cc(OC)ccc12.Cl,-66.6%
10,COc1ccc(N2CCN(C(=O)c3ccc(OCc4c(C)noc4C)c(OC)c3)CC2)cc1,6.01%
11,Cl.O=C1CSC(c2cccc([N+](=O)[O-])c2)N1CCN1CCCCC1 (stereo not drawn),-21.4%
12,O=C(CSc1nnc(-c2cccnc2)n1-c1ccccc1)Nc1ccccc1,-76.3%
13,Cc1ccccc1C(=O)Nn1cnnc1,3.49%
14,Cc1ccc(-c2nnc(SCC(=O)Nc3ccc(S(=O)(=O)N4CCCCCC4)cc3)o2)cc1,-7.29%
15,O=C(Nc1ccc2snnc2c1)N1CCSCC1,6.76%
16,Cn1c(N)c(C(=O)COC(=O)C2CCCCC2)c(=O)n(C)c1=O,-11.2%
17,CCOC(=O)Cn1nnnc1CN(CCc1ccccc1)Cc1cc2cc(CC)ccc2[nH]c1=O,-4.43%
18,Cc1ccc2c(CC(=O)NCCc3ccc(S(N)(=O)=O)cc3)coc2c1,-2.43%
19,CCC1C=C(c2ccccc2)C=CN=C1N(CC)CC (stereo not drawn),-61.6%
20,O=C(O)CC/C(=N\Nc1ccc([N+](=O)[O-])cc1S(=O)(=O)N1CCOCC1)c1cccs1,-9.21%
21,CN(C)CCCN(C(=O)c1ccc(Cl)s1)c1nc2cc3c(cc2s1)OCO3,-69%

row,Compound,"hERG current change (%, negative = inhibition) at 10uM"
1,O=C1C2CC=C(Cl)CC2C(=O)N1CCC[n+]1cccc2ccccc21 (stereo not drawn),8.95%
2,CCOc1cc2[nH]c(=O)n(CCCN3CCCC3=O)c(=O)c2cc1OCC,-6.1%
3,Cc1cccc(CS(=O)(=O)Cc2ccc(C(=O)NCCCN3CCOCC3)o2)c1,-12.6%
4,COc1ccc(/C=C(\NC(=O)c2ccc(C)cc2)C(=O)NCCN2CCOCC2)cc1,-64.6%
5,Cc1ccc(C(=O)N/C(=C\C=C\c2ccccc2)C(=O)NCc2ccco2)cc1,-50.3%
6,COC(=O)NC1(C(=O)O)CCCC1,-0.802%
7,COc1cc2c(cc1NC(=O)c1cccc([N+](=O)[O-])c1)oc1ccccc12,1.9%
8,CN1CCCC(C(=O)c2ccc(Cl)cc2)C1 (stereo not drawn),-23%
9,Br.Cc1nc(-c2ccc(C(=O)O)cc2)cs1,7.39%
10,O=C(NC1CCCC1)C(c1cc2c(cc1[N+](=O)[O-])OCO2)N1CCCC1 (stereo not drawn),20.6%
11,Cc1cc(NC(=O)CCC(=O)N(Cc2ccc(F)cc2)C(C(=O)NC2CCCC2)c2ccco2)no1 (stereo not drawn),0.819%
12,CCCC[n+]1c2ccccc2cc2ccccc21.[I-],-32.9%
13,COc1ccccc1NC(=O)Cn1c(=O)oc2cc(S(=O)(=O)N3CCCC3)ccc21,16.6%
14,CCCOC(=O)CSc1nc(N2CCOCC2)c2c(c1C#N)CC(C)(C)OC2,-40.5%
15,Cc1ccc(C)c(S(=O)(=O)NCC(=O)Nc2ccc3c(c2)OCO3)c1,3.55%
16,COCCn1c(SCc2cc(=O)n3cc(C)ccc3n2)nc2ccccc2c1=O,13.7%
17,CCN(CC(=O)NCc1ccc(Cl)cc1)C(=O)/C=C/c1ccc(Cl)c([N+](=O)[O-])c1,-67.6%
18,O=[N+]([O-])c1ccccc1/C=N/NC1=NS(=O)(=O)c2ccccc21,-1.94%
19,CC(=O)NCC(O)c1ccc([N+](=O)[O-])cc1 (stereo not drawn),13.6%
20,CC(C)Nc1ccc(Nc2ccnc3cc4ccccc4cc23)cc1,-72.7%
21,COc1ccc2nc(NC(=O)Cc3ccc(OC)c(S(=O)(=O)N4CCOCC4)c3)sc2c1,-22.1%
